This note sets out measurements from PubChem BioAssay (NCATS).

Structures are written as SMILES. Records with an inconclusive call do not appear. Unmarked numbers belong to inactive results. Active and inactive are the calls of the source. Calls come from the whole dose curve; as a rule, active = well fitted inhibition curve with a large enough effect; inconclusive = small, poorly fitted or top-dose-only effect; inactive = flat fitted curve, though single readings scatter.

One test relates to HB3. As to the kind of experiment: qHTS profiling for inhibitors of Plasmodium falciparum proliferation (AID 504749). As to conditions: P. falciparum in erythrocytes, SYBR Green DNA, 72 h; series mostly up to 28.7 µM. A digest of the protocol:
(§1)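 SYBR Green fluorescence of parasite DNA, read after lysis and overnight dark incubation, measured growth over 72 h in erythrocyte culture at 0.3% parasitemia and 2.5% hematocrit. Data normalised to DMSO and 0.29 uM artemisinin, with plate-drift correction.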
In general terms: Quantitative high-throughput screening tests each substance at several concentrations.

The subject of a further test is ICS. The description is as above. As to conditions: P. falciparum in erythrocytes, SYBR Green DNA, 72 h; series mostly up to 28.7 µM. A digest of the protocol:
as §1

The subject of another test is JCK. The test is described as above. Conditions: P. falciparum in erythrocytes, SYBR Green DNA, 72 h; series mostly up to 28.7 µM. A digest of the protocol:
as §1

In another test the test system is N140. Described as above. Conditions: P. falciparum in erythrocytes, SYBR Green DNA, 72 h; series mostly up to 28.7 µM. A digest of the protocol: as §1
Another test relates to P93_24. The description is as above. As to conditions: P. falciparum in erythrocytes, SYBR Green DNA, 72 h; series mostly up to 28.7 µM. The procedure, abridged:
as §1

The test system of a further test is P94_40. The test is described as above. Conditions: P. falciparum in erythrocytes, SYBR Green DNA, 72 h; series mostly up to 28.7 µM. The procedure, abridged:
as §1

The test system of the next test is PAD. The test is described as above. As to conditions: P. falciparum in erythrocytes, SYBR Green DNA, 72 h; series mostly up to 28.7 µM. A digest of the protocol: as §1
A further test has as its system PC15. Described as above. As to conditions: P. falciparum in erythrocytes, SYBR Green DNA, 72 h; series mostly up to 28.7 µM. The procedure, abridged: as §1
Another test has as its system PC26. Described as above. Conditions: P. falciparum in erythrocytes, SYBR Green DNA, 72 h; series mostly up to 28.7 µM. The procedure, abridged: as §1
In a further test the test system is PC49. The test is described as above. As to conditions: P. falciparum in erythrocytes, SYBR Green DNA, 72 h; series mostly up to 28.7 µM. A digest of the protocol:
as §1

In another test the test system is SC27B. The description is as above. Conditions: P. falciparum in erythrocytes, SYBR Green DNA, 72 h; series mostly up to 28.7 µM. A digest of the protocol:
as §1

For a further test, the system named is TAB109. Described as above. As to conditions: P. falciparum in erythrocytes, SYBR Green DNA, 72 h; series mostly up to 28.7 µM. A digest of the protocol:
as §1

For a further test, the system named is TAB113. The description is as above. Conditions: P. falciparum in erythrocytes, SYBR Green DNA, 72 h; series mostly up to 28.7 µM. The procedure, abridged: as §1
The subject of a further test is TAB165. Described as above. Conditions: P. falciparum in erythrocytes, SYBR Green DNA, 72 h; series mostly up to 28.7 µM. A digest of the protocol:
as §1

The subject of a further test is W2. Described as above. As to conditions: P. falciparum in erythrocytes, SYBR Green DNA, 72 h; series mostly up to 28.7 µM. The procedure, abridged:
as §1

For the next test, the system named is CRL-7250. As to the kind of experiment: Cytotoxic Profiling of Annotated Libraries Using Quantitative High-Throughput Screening (AID 1296008). For max response: % is set by controls: 0 for no effect and ±100 for the full control effect. Conditions: Five cell lines viability, CellTiter-Glo ATP luminescence, 48-72 h; max response: hits give low values. The procedure, abridged:
(§2)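 Cytotoxicity was measured as CellTiter-Glo ATP luminescence, read after 10 min at room temperature. Compound treatment of the cells lasted 48 or 72 hr at 37 degrees Celsius in a qHTS format.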
(Cellular ATP, detected with luciferase, serves as a proxy for viable cell number.)

The test system of the next test is HEK293. The test is described as above. Conditions: Five cell lines viability, CellTiter-Glo ATP luminescence, 48-72 h; max response: hits give low values. The procedure, abridged:
as §2

A further test concerns KB-3-1. The test is described as above. Conditions: Five cell lines viability, CellTiter-Glo ATP luminescence, 48-72 h; max response: hits give low values. The procedure, abridged:
as §2

The test system of a further test is NIH3T3. The test is described as above. As to conditions: Five cell lines viability, CellTiter-Glo ATP luminescence, 48-72 h; max response: hits give low values. A digest of the protocol: as §2
The subject of another test is HaCat. The test is described as above. Conditions: Five cell lines viability, CellTiter-Glo ATP luminescence, 48-72 h; max response: hits give low values. A digest of the protocol:
as §2
Note: nearly all actives have a fitted effect of over 60% in size.
Potency is the fitted concentration of half-maximal effect.

Take `COc1ccc(CN(CCN(C)C)c2ncccn2)cc1`: the Potency result in the test on HB3, in the test on ICS, in the test on JCK, in the test on N140, in the test on P94_40 and with PAD was “inactive” each time. Also, the Potency result in the test with PC15, in the test on PC26, in the test on PC49, in the test with SC27B, in the test with TAB109 and in the test with TAB113 was “inactive” in each case. In addition, the Potency entry with TAB165 is “inactive”. The Potency with P93_24 was 7.94 µM (active); in the test on W2 it was 5.36 µM (active). Further, the max response in the test with CRL-7250 is 0.19%; with KB-3-1, -2.44%; with NIH3T3, -1.92%. Further, the call with HEK293 was inactive.
As for `N=C(N)N1CCc2ccccc2C1`, the Potency result in the test with HB3, with ICS, in the test on JCK, in the test on N140, with P93_24 and in the test on P94_40 was “inactive” throughout. In addition, the Potency entry with PAD, with PC15, with PC26, in the test on PC49, in the test with SC27B and in the test on TAB109 was “inactive” in each case. Besides, the Potency entry with TAB113, in the test with TAB165 and in the test with W2 was “inactive” in each case. For the same molecule, the max response with CRL-7250 is -4.65%; in the test on HEK293, -8.82%; in the test with KB-3-1 it was 4.15%; in the test with NIH3T3, -1.16%.
Regarding `C=C[C@@]1(C)CC(=O)[C@]2(O)[C@@]3(C)[C@@H](O)CCC(C)(C)[C@@H]3[C@H](O)[C@H](OC(C)=O)[C@@]2(C)O1`, the Potency result in the test on HB3, in the test with ICS, with JCK, with N140, in the test with P93_24 and with P94_40 was “inactive” throughout. In addition, the Potency result in the test on PAD, with PC15, in the test with PC26, in the test on PC49, with SC27B and with TAB109 was “inactive” throughout. Also, the Potency entry in the test on TAB113, in the test with TAB165 and with W2 was “inactive” in each case. In addition, the max response was 2.74% in the test with CRL-7250, -3.5% with HEK293 and -4.04% in the test on KB-3-1.
For `O=C(c1ccc(F)cc1)C1CCN(CCn2c(=S)[nH]c3ccccc3c2=O)CC1`, the Potency with HB3 is 11.2 µM (active); in the test on ICS, 5.01 µM (active); with JCK it was 11.2 µM (active); in the test with N140, 5.01 µM (active); in the test on P93_24, 3.98 µM (active); in the test with P94_40, 3.16 µM (active). The Potency is 8.91 µM (active) with PAD; 8.49 µM (active) with PC26; 11.2 µM (active) with PC49; 3.16 µM (active) in the test with SC27B; 4.47 µM (active) with TAB109; 3.98 µM (active) in the test on TAB113. For the same molecule, the figures for the Potency in the test on TAB165 and in the test on W2 were 5.01 µM (active) and 2.39 µM (active), respectively. Moreover, the max response in the test on CRL-7250 was -5.62%; in the test with HEK293 it was -98.9%; in the test on KB-3-1, 8.09%; in the test with NIH3T3, -46.6%.
Regarding `CC(C)(C)NC[C@H](O)COc1nsnc1N1CCOCC1`, the Potency in the test with HB3 was 3.55 µM (active); in the test on ICS, 1.26 µM (active); in the test with N140, 3.98 µM (active); with P93_24, 3.55 µM (active); in the test on P94_40, 3.16 µM (active); with PAD it was 6.31 µM (active). For the same molecule, the Potency in the test with PC15 is 2.24 µM (active); with PC26, 12 µM (active); in the test with SC27B, 12.6 µM (active); in the test with TAB109, 5.01 µM (active); with TAB113 it was 6.31 µM (active); in the test on TAB165, 5.01 µM (active). In the test with W2, the Potency was 1.51 µM (active). Further, the max response is -0.569% in the test on CRL-7250, 1.26% in the test with HEK293, 0.822% in the test with KB-3-1 and -2.25% with NIH3T3.
For `CCN[C@@H]1C[C@H](N)[C@@H](OC2OC(CN)=CCC2N)[C@H](O)[C@H]1O[C@H]1OC[C@](C)(O)[C@H](NC)[C@H]1O` (some centres undefined), the max response in the test on CRL-7250 was 0.244%; in the test on KB-3-1 it was 17.1%; in the test with NIH3T3, -0.0944%. Also, the molecule was classed as inactive in the test with HEK293.
Take `NC(=O)c1ccccc1O`: the Potency result in the test on HB3, in the test on ICS, with JCK, with N140, with P93_24 and in the test on P94_40 was “inactive” throughout. Also, the Potency result in the test on PAD, in the test with PC15, in the test with PC26, in the test with PC49, in the test with SC27B and in the test on TAB109 was “inactive” throughout. In addition, the Potency result in the test with TAB113, with TAB165 and with W2 was “inactive” in each case. The results for the max response in the test with CRL-7250, in the test on KB-3-1 and in the test with NIH3T3 were 2.66%, 10.4% and -3.05%, respectively. For the same molecule, in the test on HEK293, the call was inactive.
For the molecule `COc1cc(C)nc(-n2nc(C)cc2OC)n1`, the Potency entry in the test on HB3, in the test on ICS, in the test on JCK, with N140, in the test with P93_24 and in the test with P94_40 was “inactive” throughout. In addition, the Potency entry in the test with PAD, in the test on PC15, in the test on PC26, in the test on PC49, in the test with SC27B and with TAB109 was “inactive” throughout. Also, the Potency result with TAB113, with TAB165 and in the test on W2 was “inactive” throughout. The max response is -9.05% with CRL-7250, -7.38% in the test with HEK293 and 4.41% in the test on KB-3-1. The molecule was classed as inactive in the test with NIH3T3.
Consider `COc1ccc(C(=O)c2ccccc2O)c(O)c1`, for which the Potency entry with HB3, with P93_24, with PC15, in the test on PC49, in the test with TAB109 and in the test on TAB113 was “inactive” in each case. In addition, the Potency with ICS is 2.51 µM (active). Also, in the test with CRL-7250, the result was inactive. The max response was -10.9% with HEK293, 4.59% in the test with HaCat and 1.03% in the test with NIH3T3.
For `COc1ccc(C(=O)c2ccccc2)c(O)c1`, the Potency was 10 µM (active) in the test on HB3, 2.82 µM (active) in the test with ICS and 13.5 µM (active) in the test with W2. Also, the Potency entry in the test with JCK, in the test with P94_40 and in the test on PC49 was “inactive” throughout. For the same molecule, the max response with CRL-7250 was -4.19%; with KB-3-1, -18.9%; with NIH3T3, 2.73%. Further, in the test with HEK293, the call was inactive.
Turning to `Cc1ccc2c(Br)cc(Br)c(O)c2n1`, the Potency was 11.2 µM (active) with ICS; 10 µM (active) in the test with JCK; 10 µM (active) with N140; 11.2 µM (active) with SC27B; 12.6 µM (active) with TAB113; 6.31 µM (active) in the test on TAB165. The Potency is 21.1 µM (active) with CRL-7250 and 8.41 µM (active) in the test with HEK293. For the same molecule, the Potency entry in the test with PC15 was “inactive”. Further, the max response in the test with KB-3-1 was 8.29%.
Consider `C[C@@]12C(=O)OC(=O)[C@]1(C)C1CCC2O1`, for which the Potency in the test with CRL-7250 was 2.99 µM (active); with HEK293, 7.5 µM (active); with NIH3T3 it was 9.44 µM (active).
Regarding `O=C1C(O)=C(O)C(=O)C(O)=C1O`, the Potency entry in the test on HB3, in the test with JCK, in the test on N140, with P93_24, with P94_40 and with PAD was “inactive” each time. The Potency entry in the test with PC15, in the test on PC26, in the test on PC49, in the test on SC27B, with TAB109 and with TAB113 was “inactive” in each case. Moreover, in the test with TAB165, the Potency entry was “inactive”. Further, the max response in the test with CRL-7250 is -21.8%; with KB-3-1 it was -3.2%; in the test with NIH3T3, -17.6%. The molecule was classed as inactive with HEK293.
